Assay outcomes (PubChem)
LmPK inhibitor = inhibitors of Leishmania mexicana pyruvate kinase | Q27686 | purified LmPK, Kinase-Glo ATP luminescence, 1 h | Potency, µM (series often up to 57.5 µM), usual class: inhibitors | 290,000 compounds, 0.37% hits
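In 50 mM imidazole pH 7.2 with 7 mM MgCl2, LmPK (0.1 nM) turned over PEP (0.5 mM) and ADP (0.1 mM) for 1 h at room temperature. Luciferase read-out of ATP.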
RE007 growth inh = less growth of the S. pombe RE007 Vpr strain. 360,000 compounds, 0.21% hits. S. pombe RE007 Vpr strain, BacTiter-Glo ATP luminescence, 24 h. AID 651644. Potency, µM (titrated, usually from 92.2 µM), hits mostly inhibitors; active means well fitted falling curve with a large enough effect; inconclusive means small, poorly fitted or top-dose-only effect; inactive means no such curve, though single readings can be large or run the other way; further: nearly all actives have a fitted effect of over 50% in size
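Fission yeast RE007 carrying one integrated HIV-1 vpr copy, seeded at OD 0.01 in PMG+AL medium with 23 nL pinned compound. Grown 24 h at 30 degrees; viability read by BacTiter-Glo luminescence after 5 min.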
Tb PYK inh = blocks Trypanosoma brucei pyruvate kinase; Q57TT1; TbPYK enzyme, Kinase-Glo Plus ATP luminescence, 45 min; Potency, µM (titrated, usually from 76.8 µM), actives largely listed as inhibitors; 410,000 compounds, 0.12% hits; further: nearly all actives have a fitted effect of over 50% in size
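Screened from lowest to highest concentration, compounds were pinned into TbPYK/substrate mixtures, and ADP (130 uM final) was added. Plates sat at room temperature for 45 min prior to Kinase-Glo Plus detection by luminescence.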
Cycloheximide cs = counter-screen for Shiga toxin inhibitors: cycloheximide protein synthesis inhibition; cell reporter, cycloheximide protein synthesis inhibition counterscreen; max response, %; 300,000 compounds, 12% hits; in the data active means max response mostly above about 13%, no sharp cut-off; inactive means mostly below about 14%; further: read at 38.3 µM for the half of the compounds with a filed dose
FBPA Giardia inh = blocks Giardia fructose-bisphosphate aldolase activity; purified Giardia FBPA; Potency, µM (highest dose often 59.6 µM), most hits filed as inhibitors; A8B2U2; 290,000 compounds, 0.71% hits; further: nearly all actives have a fitted effect of over 55% in size
Target sequence (A8B2U2 whole entry, looked up): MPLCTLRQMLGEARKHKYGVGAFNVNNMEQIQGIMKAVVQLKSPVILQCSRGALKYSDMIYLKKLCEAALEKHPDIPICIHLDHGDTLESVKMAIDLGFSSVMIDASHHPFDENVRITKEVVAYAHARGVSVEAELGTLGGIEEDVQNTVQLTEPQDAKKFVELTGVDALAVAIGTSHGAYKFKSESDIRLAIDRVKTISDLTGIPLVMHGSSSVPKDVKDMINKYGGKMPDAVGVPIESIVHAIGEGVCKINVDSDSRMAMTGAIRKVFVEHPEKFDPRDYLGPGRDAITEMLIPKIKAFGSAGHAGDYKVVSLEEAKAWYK
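40 nM FBPA preincubated 10 min at RT with compound (up to 57.5 uM final), then substrate plus GAPDH/TPI/NAD/arsenate coupling and diaphorase/resazurin added. Fluorescence read after 20 min at RT, 525/598 nm.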
Shiga toxin inh = Shiga toxin inhibition; Vero cells, Shiga toxin protein synthesis inhibition reporter; inhibition, % at 38.7 µM; 290,000 compounds, 9.2% hits; in the data active means inhibition mostly above about 28%, no sharp cut-off; inactive means mostly below about 43%
Numbers stand for hits; - = inactive; ? = inconclusive; . = no result given; [ ] = remark or other dose. Shown is part of a subset that was picked to be rich in hits. Unless noted, the call rests on the fitted dose curve; in most records, active means well fitted curve in the direction sought with a large enough effect; inconclusive means small, poorly fitted or top-dose-only effect, or another doubt; inactive means no such curve, though single readings can be large; an effect the other way counts as inactive or inconclusive.

SMILES	LmPK inhibitor	RE007 growth inh	Tb PYK inh	Cycloheximide cs	FBPA Giardia inh	Shiga toxin inh
CC(C)(C)c1ccc(C(=O)NC(=S)N2CCOCC2)cc1	-	-	?	46	.	92
Cc1ccc(OCCC(=O)OCC(=O)NC2CCS(=O)(=O)C2)cc1 (configuration not stated)	.	-	-	.	.	.
CC(=O)Nc1ccc(Nc2cc(-c3ccccc3)nc3ncnn23)cc1	-	-	-	-	-	-
COc1ccccc1N1CCN(C(=O)c2ccc(Cl)c(S(=O)(=O)NCc3ccco3)c2)CC1	-	-	-	28.4	-	-
Fc1ccc2nc(Nc3nc4cc5c(cc4s3)OCO5)sc2c1	-	-	-	59	-	80
O=C(CN1C(=O)C2CC=CCC2C1=O)Nc1ccc(S(=O)(=O)Nc2nccs2)cc1 (configuration not stated)	-	-	-	-	-	-
COc1ccc(C(C)(NC(C)=O)c2nc(-c3cccc4cccnc34)cs2)cc1 (configuration not stated)	.	-[18.4 µM]	-	.	.	.
C=C1SC(=Nc2ccccc2Cl)N(C(=O)c2sc3ccccc3c2Cl)C12CCCCC2	-	.	.	25	-	-
CCc1ccc(/C=c2\s/c(=C\C(=O)C(C)(C)C)[nH]c2=O)cc1	-	-	-	-	-	-
COc1ccc([C@@H]2[C@@H]3C(=O)N(C(C)(C)C)C(=O)[C@@H]3[C@]3(Cc4ccccc4)C(=O)N(c4ccc(Br)cc4)C(=O)N23)cc1	-	-	-	12	-	-
Nc1nnc(CC(=O)N/N=C/c2ccc(-c3cccc(C(=O)O)c3)o2)s1	-	-	-	60.6	-	141.5
COc1ccc([C@@H]2[C@@H](O)[C@H](O)[C@@H](C)N2C)cc1OC	.	.	.	.	-	.
Cc1ccccc1OCC(=O)N1CCC(c2nc3ccccc3s2)CC1	.	.	-	.	.	.
CC(=O)Nc1cccc(C(=O)OCC(=O)c2ccccc2Cl)c1	-	-	-	35	-	125
Cc1cc(C)cc(NS(=O)(=O)c2ccc(NC(=S)Nc3ccccc3)cc2)c1	-	-	-	13.8	-	-
CC(=O)[C@]1(O)CCC2C3CC(C)C4=CC(=O)C=CC4(C)[C@@]3(F)C(O)C[C@]21C (some centres not stated)	.	.	.	.	-	.
CN(C)c1ccc(NC(=O)Cn2cc3c(n2)CCCC3)cc1	-	-	-	55.7	-	72.1
CNc1cc(C(F)(F)F)nc(-c2ccccn2)n1	-	-	-	-	-	-
Cc1ccc(C(=O)OCc2nc3ccccc3s2)o1	.	-	-	.	.	.
Nn1c(SCC(=O)Nc2ccccc2F)nnc1C1CCCCC1	-	-	-	-	-	-
O=C(c1ccccc1)[C@H]1[C@H](c2ccccc2)[C@@]2(N=C(c3ccccc3)OC2=O)C2c3ccccc3C=NN21 (some centres not stated)	-	.	.	35	-	55
COc1ccc(/C=N\N=C(N)N)cc1	-	-	-	-	-	-
Nc1ccc(-c2cn3cccnc3n2)cc1	-	-	-	17	-	-
O=C(NC(=C(Cl)Cl)S(=O)(=O)c1ccc(Cl)cc1)c1ccccc1	-	-	-	57	-	90
Cc1cc(NC(=O)c2cccnc2)ccc1NC(=O)c1cc2ccccc2o1	-	-	-	-	-	-
SMILES	LmPK inhibitor	RE007 growth inh	Tb PYK inh	Cycloheximide cs	FBPA Giardia inh	Shiga toxin inh
COc1ccc(OC)c(-c2csc(NC(=O)Cc3ccccc3F)n2)c1	-	-	-	28	-	41
CC(=O)c1cccn1S(=O)(=O)c1ccccc1	-	-	-	-	-	-
Oc1ccccc1-c1nnc(COc2ccc(Cl)cc2Cl)o1	-	-	-	44.8	-	74.0
CC1CCCCN1CCCNC(=O)CN1C(=O)c2cccnc2Oc2ccccc21 (configuration not stated)	-	-	-	-	.	-
Cc1cc(C(=O)COC(=O)CNC(=O)c2ccccc2)c(C)n1CC1CCCO1 (configuration not stated)	-	-	-	26	-	134
Cc1csc2nc(-c3cccc(NC(=O)c4cccc(F)c4)c3)cn12	.	.	-	.	.	.
Cc1cc2nc(-c3ccc(SCc4ccccc4C#N)nc3)[nH]c2cc1C	-	-	-	34	-	46
O=C(Cc1ccccc1)c1nc2ccccc2s1	-	?	-	74	-	131
O=C(NC1CCCCC1)C(=S)NCc1ccccc1	-	-	-	21	-	83
CCOC(=O)c1sc(NC(=O)CSc2nc3ccccc3s2)c(C(=O)OCC)c1C	-	.	.	-	-	-
